The record followed here is PubChem BioAssay (NCI).

SMILES strings stand for the structures. Compounds without any hit were thinned out: in the full panel of roughly 83,000, 20% have a hit.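 A percent growth of 40 corresponds to 60% growth inhibition; 0 means no net growth; -100 means all cells died. Active threshold: below 10.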 Unmarked numbers belong to inactive results. Active and inactive are the calls of the source.

Test systems include SR leukemia; RPMI-8226 leukemia; OVCAR-8 ovarian; OVCAR-5 ovarian; OVCAR-4 ovarian; SK-OV-3 ovarian; IGROV1 ovarian; OVCAR-3 ovarian; HS 578T breast; NCI/ADR-RES ovarian.
Common to all, as to experiment: NCI-60 one-dose screen, 48 h (100 = growth as untreated, 0 = no growth, -100 = all killed)
Holding throughout (conditions): 10 µM unless noted

Turning to `COc1cc(-c2nc3occn3c2-c2ccnc(NCCNS(=O)(=O)c3ccc(Cl)cc3)n2)ccc1F`, the growth was 71.9% in the experiment on SR leukemia; 48.8% in the experiment on RPMI-8226 leukemia; 85.4% in the experiment on OVCAR-8 ovarian; 118% in the experiment on OVCAR-5 ovarian; 78.6% with OVCAR-4 ovarian; 67.3% in the experiment with SK-OV-3 ovarian. Besides, the growth with IGROV1 ovarian is 64.6%; in the experiment with OVCAR-3 ovarian, 114%; with HS 578T breast, 77.8%; in the experiment with NCI/ADR-RES ovarian, 82.2%.

Take `COc1cc(CNC(=O)CCCCC[P+](c2ccccc2)(c2ccccc2)c2ccccc2)c(OC)c2c1OCO2`: the growth in the experiment with SR leukemia is 22.9%; in the experiment on RPMI-8226 leukemia, 1.67% (active); in the experiment on OVCAR-8 ovarian it was 75.3%; in the experiment with OVCAR-5 ovarian, 99.5%; with OVCAR-4 ovarian, 23.7%; in the experiment with SK-OV-3 ovarian it was 127%. Moreover, the growth was 41.8% with IGROV1 ovarian, 44.5% in the experiment with OVCAR-3 ovarian, 78% with HS 578T breast and 105% with NCI/ADR-RES ovarian.

In the case of `Fc1ccc(C2CC(c3cccc(Nc4ccncc4)c3)=NN2c2cc(Cl)cc(Cl)c2)cc1` (stereo not given), the growth in the experiment with SR leukemia was 2.89% (active); in the experiment with RPMI-8226 leukemia, 20.9%; in the experiment on OVCAR-8 ovarian it was -18.3% (active); with OVCAR-5 ovarian, 87.5%; with OVCAR-4 ovarian it was 15.8%; in the experiment with SK-OV-3 ovarian it was 83.3%. For the same compound, the growth in the experiment on IGROV1 ovarian is 25.1%; with OVCAR-3 ovarian, 62.1%; in the experiment with HS 578T breast, 57.8%; in the experiment on NCI/ADR-RES ovarian, 64.3%.

With `COc1ccccc1/C=C1\Oc2cc(OCCCN3CCCC3)ccc2C1=O`, the growth with SR leukemia was 46.9%; in the experiment with RPMI-8226 leukemia, 107%; in the experiment with OVCAR-8 ovarian it was 93.7%; with OVCAR-5 ovarian it was 84.2%; in the experiment on OVCAR-4 ovarian, 89%; in the experiment on SK-OV-3 ovarian, 108%. In addition, the growth with IGROV1 ovarian was 92.3%; in the experiment with OVCAR-3 ovarian, 94.8%; with HS 578T breast, 83.7%; with NCI/ADR-RES ovarian, 84.6%.

Turning to `NC(=O)CN1CCN(c2ccccc2Cl)CC1`, the growth in the experiment with SR leukemia is 99.5%; in the experiment on RPMI-8226 leukemia, 108%; with OVCAR-8 ovarian, 122%; in the experiment with OVCAR-5 ovarian it was 99.9%; with OVCAR-4 ovarian it was 124%; with SK-OV-3 ovarian, 103%. Further, the growth was 108% with IGROV1 ovarian, 116% with OVCAR-3 ovarian, 102% in the experiment with HS 578T breast and 108% with NCI/ADR-RES ovarian.

Consider `O=C(CCN1CCCC1)Nc1ccc2c(NCc3ccc(F)cc3)c3ccccc3nc2c1`, for which the growth in the experiment on SR leukemia is -13.2% (active); in the experiment with RPMI-8226 leukemia, -34.8% (active); with OVCAR-8 ovarian, 2.58% (active); in the experiment on OVCAR-5 ovarian, 2.2% (active); with OVCAR-4 ovarian, -30.9% (active); in the experiment with SK-OV-3 ovarian it was -5.63% (active). The growth with IGROV1 ovarian was -2.1% (active); with OVCAR-3 ovarian it was -46.5% (active); in the experiment with HS 578T breast, -9.73% (active); in the experiment on NCI/ADR-RES ovarian it was 70.3%.

In the case of `CCOC(=O)N1CCc2c(sc3nc4nc[nH]n4c(=O)c23)C1`, the growth in the experiment with SR leukemia was 101%; in the experiment with RPMI-8226 leukemia, 98.2%; with OVCAR-8 ovarian it was 103%; in the experiment on OVCAR-5 ovarian it was 110%; in the experiment with OVCAR-4 ovarian, 109%; in the experiment with SK-OV-3 ovarian, 96.7%. Besides, the growth in the experiment on IGROV1 ovarian is 91.4%; in the experiment on OVCAR-3 ovarian, 105%; in the experiment with HS 578T breast it was 95.8%; with NCI/ADR-RES ovarian it was 97%.

With `COc1cc2c(cc1[N+](=O)[O-])-c1ccc([N+](=O)[O-])cc1/C2=N/NC(N)=S`, the growth is 42.6% with SR leukemia; 66.1% in the experiment on RPMI-8226 leukemia; 51.9% in the experiment with OVCAR-8 ovarian; 98.9% in the experiment with OVCAR-5 ovarian; 57.6% in the experiment on OVCAR-4 ovarian; 96.5% with SK-OV-3 ovarian. Also, the growth is 47.9% in the experiment with IGROV1 ovarian, 73.7% in the experiment on OVCAR-3 ovarian, 77.3% with HS 578T breast and 69.6% in the experiment with NCI/ADR-RES ovarian.

For the compound `Cc1nn(-c2ccccc2)c(N2CCOCC2)c1/C=N/N=c1\sc2ccccc2n1C`, the growth in the experiment with SR leukemia is 36.7%; in the experiment with RPMI-8226 leukemia, 52.9%; with OVCAR-8 ovarian, 93.9%; in the experiment with OVCAR-5 ovarian, 82%; with OVCAR-4 ovarian, 98.6%; in the experiment with SK-OV-3 ovarian, 76.9%. The growth in the experiment with IGROV1 ovarian is 89.5%; in the experiment on OVCAR-3 ovarian it was 104%; in the experiment with HS 578T breast it was 91.2%; in the experiment with NCI/ADR-RES ovarian it was 94.9%.

Consider `CC(=O)N1N=C(c2cccc(Nc3ccncc3)c2)CC1c1ccc2c(c1)OCO2` (stereo not given), for which the growth is 31.5% with SR leukemia; 78.3% with RPMI-8226 leukemia; 91.4% in the experiment with OVCAR-8 ovarian; 94.1% in the experiment with OVCAR-5 ovarian; 90.3% with OVCAR-4 ovarian; 78.3% in the experiment on SK-OV-3 ovarian. The growth in the experiment on IGROV1 ovarian is 91.9%; with OVCAR-3 ovarian it was 96%; in the experiment with HS 578T breast it was 80%; in the experiment on NCI/ADR-RES ovarian, 97.2%.

Take `Cc1c2c(cc[n+]1Cc1ccccc1)c1ccc(OCc3ccccc3)cc1n2Cc1ccccc1`: the growth is -52.5% (active) in the experiment with SR leukemia; -21.6% (active) in the experiment on RPMI-8226 leukemia; -70.9% (active) with OVCAR-8 ovarian; 13.5% in the experiment with OVCAR-5 ovarian; -3.79% (active) in the experiment with OVCAR-4 ovarian; 7.67% (active) in the experiment with SK-OV-3 ovarian. In addition, the growth was -65.1% (active) with IGROV1 ovarian, -97.1% (active) in the experiment with OVCAR-3 ovarian, -35.9% (active) in the experiment with HS 578T breast and 65% in the experiment on NCI/ADR-RES ovarian.

For the compound `Nc1nc(N)nc(NCc2ccccc2)n1`, the growth in the experiment with SR leukemia was 89%; in the experiment with RPMI-8226 leukemia it was 107%; in the experiment on OVCAR-8 ovarian, 117%; in the experiment with OVCAR-5 ovarian, 103%; with OVCAR-4 ovarian, 128%; with SK-OV-3 ovarian it was 115%. Moreover, the growth in the experiment with IGROV1 ovarian was 109%; in the experiment on OVCAR-3 ovarian it was 105%; with HS 578T breast it was 120%; in the experiment on NCI/ADR-RES ovarian, 100%.

With `CN(C)C(=O)c1cc2cnc(Nc3ccc(-c4csc5c(=O)cc(N6CCOCC6)oc45)cc3)nc2n1C1CCCC1`, the growth in the experiment on SR leukemia was 0.0235% (active); in the experiment with RPMI-8226 leukemia, -46.7% (active); in the experiment with OVCAR-8 ovarian it was 2.54% (active); with OVCAR-5 ovarian, -9.43% (active); in the experiment with OVCAR-4 ovarian it was 12.4%; in the experiment with SK-OV-3 ovarian it was -28.3% (active). Also, the growth in the experiment on IGROV1 ovarian was -7.11% (active); in the experiment on OVCAR-3 ovarian, 2.63% (active); in the experiment with HS 578T breast, -8.99% (active); in the experiment on NCI/ADR-RES ovarian, 0.628% (active).
